Source: PubChem BioAssay (several laboratories)
Rows were chosen to be rich in hits. Some 4.8% of all compounds tested hit in one or more screens of this group.
DAX1 inh-1 = inhibitors of human orphan nuclear receptor DAX1 (NR0B1). actives 0.99% (n = 340,000). HEK293 Gal4-DAX1 luciferase reporter, luminescence. P51843. inhibition, % at 6.75 µM;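 active = inhibition above the mean over all tested compounds plus 3 SD, cut at about 4.2% in these data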;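 note: 0% = DAX1-transfected cells with DMSO and 100% = empty-vector control cells with DMSO; inhibition shows as a rise in luminescence from relieved DAX1 repression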
ssDAF-12 act = S. stercoralis DAF-12 activation, primary screen; AID 652126; activation, % at 6.8 µM; HEK293 ssDAF-12/GRIP1 lit1-tk-luc reporter, luminescence; % of 3 µM dafachronic acid response; actives 1% (n = 370,000);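 active = activation above the mean over all tested compounds plus 3 SD, cut at about 0.9% in these data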;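 note: 0% = DMSO-only wells and 100% = 3 µM delta7-dafachronic acid wells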
DAX1 inh-2 = inhibitors of DAX1 repression of SF-1 activated StAR promoter. HEK293T StAR-luciferase reporter, SF-1/DAX-1 repression relief. actives 1.1% (n = 370,000). inhibition, % at 6.8 µM;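 active = inhibition above the mean over all tested compounds plus 3 SD, cut at about 3.6% in these data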;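 note: 0% = DAX-1 cells with DMSO and 100% = cells lacking DAX-1 with DMSO; higher inhibition means more luminescence from relief of DAX-1 repression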
Rev-erbA mod = modulators of human Rev-erb alpha DNA binding; activity, % at 10 µM; actives 0.79% (n = 370,000); P20393; Rev-erbα–FITC-DNA binding, fluorescence polarization, 90 min;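 active = activity above about 14%, limit read from the data; passing the limit was not always enough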;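 note: 0% = DMSO wells with 35 nM protein and 100% = DMSO wells with 750 nM protein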
Target sequence (P20393 whole entry, looked up): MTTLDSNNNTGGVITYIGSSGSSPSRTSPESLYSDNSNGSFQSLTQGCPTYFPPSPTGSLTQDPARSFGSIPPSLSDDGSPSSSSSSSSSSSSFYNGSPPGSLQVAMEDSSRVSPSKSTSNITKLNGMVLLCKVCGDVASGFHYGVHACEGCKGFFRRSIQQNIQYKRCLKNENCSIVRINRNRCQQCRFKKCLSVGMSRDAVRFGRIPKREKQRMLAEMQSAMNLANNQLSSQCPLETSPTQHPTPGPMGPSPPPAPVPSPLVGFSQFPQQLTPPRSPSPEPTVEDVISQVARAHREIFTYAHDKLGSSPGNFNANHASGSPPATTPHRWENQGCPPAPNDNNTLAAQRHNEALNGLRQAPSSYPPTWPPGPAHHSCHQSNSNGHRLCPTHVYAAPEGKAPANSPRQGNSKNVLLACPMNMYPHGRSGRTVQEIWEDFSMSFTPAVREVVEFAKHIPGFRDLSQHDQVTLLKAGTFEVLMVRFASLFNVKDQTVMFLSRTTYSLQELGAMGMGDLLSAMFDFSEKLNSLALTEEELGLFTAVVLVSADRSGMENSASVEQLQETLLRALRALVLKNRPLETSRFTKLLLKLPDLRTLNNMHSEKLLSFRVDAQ
hcDAF12 agonist = activates DAF-12 receptor from parasite H. contortus; activation, % at 6.8 µM; actives 1.4% (n = 370,000); HEK293 hcDAF-12 lit1-tk-luc reporter, luminescence; 0% DMSO, 100% Δ7-dafachronic acid;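 active = activation above the mean of all tested compounds plus 3 SD, cut at about 5.5% in these data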;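 note: 100% = response to 3 µM Δ7-dafachronic acid high control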
hgDAF12 agonist = hgDAF-12 agonism, primary luciferase screen; HEK293 GAL4-hgDAF12 UAS-luciferase reporter, agonist luminescence; normalized to butyrate control; activation, % at 6.8 µM; actives 1.8% (n = 370,000); AID 687014;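 active = activation above a cutoff set at the mean of all screened compounds plus 3 SD, cut at about 10% in these data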;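 note: 0% = DMSO wells and 100% = sodium butyrate wells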
LXR ag = activates human LXR-beta, counter-screen for hcDAF-12 agonists; 3,400 tested, under 10 active; HEK293 Gal4-LXR tk-luc reporter, luminescence, 24 h; normalized: DMSO 0%, positive control 100%; activation, % at 6.8 µM; shares compounds with hcDAF12 agonist;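 active = mean percent activation of the reporter above a cutoff set as the average over tested compounds plus their standard deviation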
hcDAF12 ag = hcDAF-12 agonism, confirmation assay | shares compounds with hcDAF12 agonist | HEK293 hcDAF-12 lit1-tk-luc reporter, luminescence; % of Δ7-dafachronic acid response | activation, % at 6.8 µM | actives 61% (n = 3,400) | AID 743032;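 active = mean activation across triplicate tests above the threshold derived from the earlier primary screen, cut at about 5.5% in these data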;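 note: 0% = DMSO only wells and 100% = 3 µM Δ7-dafachronic acid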
Numbers without * were called inactive; x = no result shown.

SMILES	DAX1 inh-1	ssDAF-12 act	DAX1 inh-2	Rev-erbA mod	hcDAF12 agonist	hgDAF12 agonist	LXR ag	hcDAF12 ag
C/C(N)=C(/C#N)C(=O)CSc1nnnn1-c1ccc(C)cc1	0	0	0	-5	7.0*	5	0	5
Nc1ccn([C@@H]2O[C@H](C(=O)Nc3ccc(C(=O)N4CCCCC4)cc3)[C@@H](O)[C@H]2O)c(=O)n1	x	-1	0	0	-1	-1	x	x
COc1ccc(C(=O)NNC(=O)C(C)NC(=O)c2ccccc2NC(=O)c2ccco2)cc1 (stereo not given)	0	-2	0	-3	1	0	x	x
COc1ccc(/C(N)=N/OC(=O)Cc2cccs2)cc1OC	-1	1	1	2	14*	9	0	3
CCCCCCCCNC(=O)C1CSCCS(=O)(=O)N1Cc1ccc(OC)cc1 (stereo not given)	x	-2	0	-4	3	-1	x	x
CN(C(=O)c1cccc(NC(=O)Cc2ccc(NC(=O)C3CCN(C(=O)CCc4ccccc4)CC3)cc2)c1)C1CCCC1	x	-1	0	-8	-3	1	x	x
COc1ccccc1-c1ccc2c(c1)C(C)(Cc1ccc(Cl)cc1)C(=O)N2 (stereo not given)	x	-1	1	-5	1	-1	x	x
CCOC(=O)c1cccc(NC(=O)CN(C)S(=O)(=O)c2cc(OC)ccc2OC)c1	x	-1	-1	3	-3	1	x	x
CC(C)CNC(=S)NC1CC2CCC(C1)N2Cc1ccccc1 (stereo not given)	-1	-1	1	-2	6.8*	2	0	2
Cc1ccc(-n2c(Cc3cccs3)nnc2SCc2ccc(C#N)cc2)cc1	x	-1	0	-8	-2	1	x	x
CC(/C=N/N1CCN(c2ccccn2)CC1)=C\c1ccccc1	2	-1	1	-3	6.7*	7	0	2
COc1cccc(NC(=O)COC(=O)c2ccc3c(c2)OCCO3)c1	3	-1	0	3	-1	2	x	x
Cc1ccc(C)c(N=Nc2nc3ccccc3n2C)c1	2	1.2*	0	0	12*	8	1	13*
CC(C)(C)c1cc(C(F)(F)F)n2ncc(-c3ccccc3)c2n1	0	0	0	11	-2	0	x	x
CCC(c1nc2ccccc2[nH]1)n1c(=O)c(-c2ccco2)nc2ccccc21 (stereo not given)	x	-1	0	-2	-2	0	x	x
O=C(NCc1ccccc1)c1noc2c1CCCC2	1	-1	0	1	0	8	x	x
O=C(Nc1nc(-c2cccs2)c(-c2ccccc2)s1)c1ccco1	0	-1	0	1	-2	-2	x	x
O=C(CNc1ccc2ccccc2c1)N/N=C/c1ccncc1	0	0	0	15	8.0*	3	0	1
C[C@@H](C(=O)N1CCN(c2ccccc2)CC1)N1C(=O)C2CC=CCC2C1=O (stereo not given in full)	1	0	-1	-2	-1	-1	x	x
O=[N+]([O-])c1ccc(-c2ccc(S(=O)(=O)N3CCOCC3)cc2)cc1	4.5*	-1	0	-5	6.6*	2	0	1
Cc1ccc(S(=O)(=O)NCCCCCCNS(=O)(=O)c2ccc(C)cc2)cc1	1	-2	-2	2	-2	-1	x	x
CCOC(=O)c1cnn(-c2ncnc3sc4c(c23)CCC4)c1N	0	1	0	0	7.3*	2	0	4
COC(=O)[C@]1(CNC(=O)NCCc2ccc(OC)c(OC)c2)CC(=O)N(C)[C@@H]1c1ccccc1	x	-1	2	-3	-1	4	x	x
Cc1ccc(Nc2nc(=O)c3cccnc3s2)cc1	1	1.3*	2	-3	11*	9	1	9.3*
COc1ccc(/C=N/NC(=O)c2cnccn2)c(OC)c1OC	2	-2	0	-2	-1	-2	x	x
SMILES	DAX1 inh-1	ssDAF-12 act	DAX1 inh-2	Rev-erbA mod	hcDAF12 agonist	hgDAF12 agonist	LXR ag	hcDAF12 ag
Cc1onc(-c2ccc(Cl)cc2)c1-c1ccn(S(=O)(=O)c2ccccc2Cl)n1	x	-2	-1	6	0	6	x	x
C=CCn1nc2ccccc2c1OC	-1	1	0	-2	5	2	x	x
CCCCCc1cccc2[nH]cc(-c3ccccc3)c12	x	0	0	2	1	-2	x	x
CC(=O)Nc1cccc(C(=O)N/N=C/c2c[nH]c3ccccc23)c1	1	0.9*	0	3	8.5*	9	0	4
O=C1N(CCCO)CCC12CCCCC2	x	-1	0	6	0	0	x	x
CNc1cc([N+](=O)[O-])ccc1N/C=C/C(=O)c1cccs1	1	1	2	5	8.9*	3	0	5
O=C(Nc1nnc(C(F)(F)F)s1)C1COc2ccccc2O1 (stereo not given)	1	-1	0	2	0	2	x	x
O=C(CSc1ncc(-c2ccccc2)n1C1CCCC1)N1CCc2ccccc21	0	0	0	x	7.4*	6	0	3
COC(=O)[C@]12C[C@H](CC(=O)NCc3cccc(C(F)(F)F)c3)C(=O)N(CCc3ccc(OC)c(OC)c3)C1=C[C@H](COCc1ccccc1)O[C@@H]2C	x	-1	-2	8	-4	-2	x	x
O=C(c1cccc(F)c1)n1ccc2ccc(-c3ccc4ccn(Cc5ccccc5)c4c3)cc21	x	-1	-1	8	-1	1	x	x
COc1ccccc1-n1cc2ccc([N+](=O)[O-])cc2n1	1	0	0	-7	8.6*	10	1	6.6*
Cc1ccc(NC(=O)c2ccco2)c(NC(=O)c2cccs2)c1	0	-2	0	-1	0	-1	x	x
C#CCNC(=O)C[C@H]1C[C@@]2(C(=O)OC)C(=C[C@H](C(C)C)O[C@@H]2C2CC2)N(CCC2=CCCCC2)C1=O	x	-1	-1	-2	-1	-4	x	x
Cc1ccc(-c2cc(C(=O)n3cnc4ccccc43)c3ccccc3n2)cc1C	1	1.5*	3	-4	8.1*	7	0	4
COc1ccccc1Nc1ncc(-c2cccs2)s1	3	1.3*	2	2	11*	9	1	15*
CC(C)(C)C1=Nn2c(nnc2-c2ccc(C(C)(C)C)cc2)SC1	x	-2	-1	-6	-3	-5	x	x
